According to PubChem BioAssay (Tox21):
Records with an inconclusive call do not appear. The source made the active and inactive calls. Calls come from the whole dose curve.

Columns and labels:
[1] = biological target: Acetylcholinesterase (Homo sapiens) (UniProt P22303); assay: Acetylcholinesterase (AChE) small molecule antagonists: colormetric cell-based qHTS assay (AID 1347395); details: SH-SY5Y cells AChE activity, colorimetric (Ellman); series mostly up to 115 µM; note: nearly all actives have a fitted effect of over 30% in size
Sequence of Acetylcholinesterase (Homo sapiens) (P22303 whole entry, looked up): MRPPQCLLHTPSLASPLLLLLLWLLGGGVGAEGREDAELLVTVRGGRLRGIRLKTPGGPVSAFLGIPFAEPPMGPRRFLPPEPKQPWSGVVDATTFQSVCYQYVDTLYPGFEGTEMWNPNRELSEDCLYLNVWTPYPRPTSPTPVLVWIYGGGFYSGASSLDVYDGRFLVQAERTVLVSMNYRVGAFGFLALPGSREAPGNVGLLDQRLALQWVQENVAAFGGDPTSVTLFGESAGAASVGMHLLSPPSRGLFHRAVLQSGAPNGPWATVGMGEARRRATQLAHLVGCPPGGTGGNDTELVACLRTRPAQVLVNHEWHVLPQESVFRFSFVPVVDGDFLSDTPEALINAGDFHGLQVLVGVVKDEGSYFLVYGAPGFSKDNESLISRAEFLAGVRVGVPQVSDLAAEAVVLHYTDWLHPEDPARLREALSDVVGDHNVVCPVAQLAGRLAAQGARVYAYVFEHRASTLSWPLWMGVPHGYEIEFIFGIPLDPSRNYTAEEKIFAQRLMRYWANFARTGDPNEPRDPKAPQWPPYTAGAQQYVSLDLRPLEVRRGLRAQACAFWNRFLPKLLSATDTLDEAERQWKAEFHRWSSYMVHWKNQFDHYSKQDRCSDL
Method in brief: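 Neuroblastoma line SH-SY5Y supplied the enzyme; cells were preincubated with compound for 30 min at 37 C and 5% CO2. Acetylthiocholine with DTNB was then added for 90 min at 37 C, and thiocholine was measured by colour.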

[2] = biological target: Acetylcholinesterase (Homo sapiens) (UniProt P22303); assay: Acetylcholinesterase (AChE) small molecule antagonists: enzyme-based qHTS assay (AID 1347397); details: Potency: AChE enzyme activity inhibition; outcome: AChE enzyme activity inhibition; series mostly up to 115 µM; note: nearly all actives have a fitted effect of over 55% in size
Method in brief: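 Compound or DMSO vehicle was pin-transferred onto recombinant human AChE (50 mU/mL as dispensed) and left 30 min at room temperature. Acetylthiocholine with DTNB then started the reaction, read colorimetrically 10 min later.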

[3] = biological target: Acetylcholinesterase (Homo sapiens) (UniProt P22303); assay: Acetylcholinesterase (AChE) small molecule antagonists: fluorescence cell-based qHTS assay (AID 1347398); details: SH-SY5Y cells; Potency: AChE activity; outcome: AChE activity; series mostly up to 115 µM; note: nearly all actives have a fitted effect of over 50% in size
Method in brief: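 Using neuroblastoma SH-SY5Y cells as the enzyme source, test chemicals are preincubated 30 min at 37 C; AChE-driven acetylthiocholine cleavage is then quantified by thiocholine-dependent Thiolite Green fluorescence after 40 min at room temperature.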

[4] = biological target: Acetylcholinesterase (Homo sapiens) (UniProt P22303); assay: Acetylcholinesterase (AChE) small molecule antagonists: enzyme-based qHTS assay with human liver microsomes (AID 1347399); details: Potency: qHTS inhibition; outcome: qHTS inhibition; series mostly up to 115 µM; note: nearly all actives have a fitted effect of over 60% in size
Method in brief: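 Recombinant human AChE (50 mU/mL in the enzyme mix) and human liver microsomes (0.25 mg/mL final) were preincubated with compound and NADPH (0.25 mg/mL final) for 30 min at 37 C. Acetylthiocholine/DTNB was then added; thiocholine was read colorimetrically after 10 min at room temperature.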

Measured: Potency

Nc1ncnc2c1ncn2[C@H]1CC[C@@H](CO)O1
inactive: all assays above

C=C(C)C(=O)OCC(O)COc1ccc(C(C)(C)c2ccc(OCC(O)COC(=O)C(=C)C)cc2)cc1 (centres undefined)
inactive: all assays above

O=Cc1cc(O)ccc1Br
inactive: all assays above

O=C(N/N=C/c1ccccc1O)c1ccncc1
inactive: all assays above

C=CCCC(=O)O
inactive: all assays above

CCCCCCCCC(CO)CCCCCC (centres undefined)
inactive: all assays above

CCSCC
inactive: all assays above

CCC(C)COC(=O)CC(C)C (centres undefined)
inactive: all assays above

O=C(O)CCCc1ccccc1
inactive: all assays above

COC(=O)CS
inactive: all assays above

O=C(O)c1ccccc1-c1ccc(C(F)(F)F)cc1
inactive: all assays above

COc1c(N2CCNC(C)C2)c(F)cc2c(=O)c(C(=O)O)cn(C3CC3)c12 (centres undefined)
inactive: all assays above

COC(=O)C1=C(C)NC(C)=C(C(=O)OC(C)C)C1c1cccc2nonc12 (centres undefined)
inactive: all assays above

CCCCCCCC/C=C\CCCCCCCC(=O)OCC
inactive: all assays above

CCc1nccnc1C
inactive: all assays above

C[C@H](O)C(=O)Nc1c(I)c(C(=O)NC(CO)CO)c(I)c(C(=O)NC(CO)CO)c1I
inactive: all assays above
